Measurements reported in PubChem BioAssay (NCI).
Compounds without any hit were thinned out: in the full panel of roughly 83,000, 20% have a hit.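 For each line, cells grew in 96-well plates with the test compound present at a single concentration for 48 hours.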 Values without a mark were called inactive. Calls of active or inactive are those of the source. Rule for the calls: active = growth percent below 10; inactive = the rest.

How the values were obtained:
Assay in all cases: NCI-60 one-dose screen, 48 h (100 = growth as untreated, 0 = no growth, -100 = all killed)
Conditions in all cases: 10 µM unless noted
SK-MEL-2 melanoma = test system: SK-MEL-2 melanoma
EKVX NSCLC = test system: EKVX NSCLC
SN12C renal = test system: SN12C renal
UO-31 renal = test system: UO-31 renal
ACHN renal = test system: ACHN renal
CAKI-1 renal = test system: CAKI-1 renal
A498 renal = test system: A498 renal
CCRF-CEM leukemia = test system: CCRF-CEM leukemia
SR leukemia = test system: SR leukemia
RPMI-8226 leukemia = test system: RPMI-8226 leukemia
OVCAR-8 ovarian = test system: OVCAR-8 ovarian
OVCAR-5 ovarian = test system: OVCAR-5 ovarian
OVCAR-4 ovarian = test system: OVCAR-4 ovarian
SK-OV-3 ovarian = test system: SK-OV-3 ovarian
IGROV1 ovarian = test system: IGROV1 ovarian
OVCAR-3 ovarian = test system: OVCAR-3 ovarian
HS 578T breast = test system: HS 578T breast
NCI/ADR-RES ovarian = test system: NCI/ADR-RES ovarian
TK-10 renal = test system: TK-10 renal
MOLT-4 leukemia = test system: MOLT-4 leukemia

Row | SMILES | growth (SK-MEL-2 melanoma) | growth (EKVX NSCLC) | growth (SN12C renal) | growth (UO-31 renal) | growth (ACHN renal) | growth (CAKI-1 renal) | growth (A498 renal) | growth (CCRF-CEM leukemia) | growth (SR leukemia) | growth (RPMI-8226 leukemia) | growth (OVCAR-8 ovarian) | growth (OVCAR-5 ovarian) | growth (OVCAR-4 ovarian) | growth (SK-OV-3 ovarian) | growth (IGROV1 ovarian) | growth (OVCAR-3 ovarian) | growth (HS 578T breast) | growth (NCI/ADR-RES ovarian) | growth (TK-10 renal) | growth (MOLT-4 leukemia)
1 | O=C(CCCCCCN1CC(=O)N2[C@@H](c3ccccc3Cl)c3[nH]c4ccccc4c3C[C@H]2C1=O)NO | 70.1% | 82.2% | 70.1% | 55.6% | 81.7% | 71.4% | 73.5% | 17.8% | 15.9% | 14.8% | 49.6% | 61% | 68.3% | 84.8% | 66.5% | 56.9% | 59.2% | 89.8% |  | 
2 | C[C@H](NC(=O)[C@@H]1CSSC[C@@H](NC(=O)c2nc3ccccc3cc2O)C(=O)NCC(=O)N1C)c1ccccc1 | 62.2% | 42% | -17.7% (active) | 63.8% |  | 83.2% | 112% |  | -17.5% (active) | 22.6% | 26.3% | 45.6% | 94.3% | 71.7% | 71.6% | -51.4% (active) | 33% | 91.5% | 59.9% | -8.45% (active)
3 | O=C1CC(N2C(=O)/C(=C/C(Cl)=C\c3ccc([N+](=O)[O-])cc3)SC2=S)C(=O)N1c1ccc(O)cc1 (stereo not drawn) | -9.67% (active) | -2.89% (active) | -8.4% (active) | -75.2% (active) |  | 7.93% (active) | -26.8% (active) |  | -13.4% (active) | -15.1% (active) | 11.6% | -56.5% (active) | 14.1% | 33.5% | -45.8% (active) | -16.4% (active) | 15.5% | 3.58% (active) | -1.39% (active) | 2.92% (active)
4 | CCOC(=O)c1c(/C=C/C(=O)O)nc2ccccc2c1/C=C/c1ccccc1 | 47.4% | 61.6% | 27.1% | 42.5% | 43.2% | 62.3% | 8.83% (active) | 17.1% |  | 10.9% | 31.2% | 57.4% | 60.5% | 93.6% | 52.1% | 13.3% | 18.7% | 32.7% |  | 25.5%
5 | CCOC(=O)c1c(-c2ccc(Cl)cc2)c(C#N)c(=O)n(-c2ccccc2CC)c1N | 114% | 90.6% | 92.1% | 71.6% | 89.5% | 105% | 97.5% | 17.7% |  | 69.3% | 87.1% | 92.6% | 98.1% | 102% | 99.8% | 87.8% | 102% | 91.9% |  | 70.3%
6 | C=C(C)[C@@H]1CC=C2c3sc(-c4ccc(C)cc4)nc3C[C@@H](C)[C@]2(C)C1 | 105% | 95.1% | 98.8% | 78% | 102% | 90.6% | 106% | 99.4% |  | 109% | 99.3% | 101% | 98.2% | 97.5% | 109% | 104% | 100% | 106% |  | 98%
7 | C=CCn1c(C)nc2cc(Nc3nc(N4CCCC4)nc4ccccc34)ccc21 | 109% | 97.7% | 90.3% | 68.1% |  | 84.9% | 71.4% |  | 5.75% (active) | 55% | 84.1% | 123% | 91.3% | 123% | 95.4% | 105% | 86.8% | 83.3% | 108% | 49.9%
8 | COc1ccc(-c2nc(SCCC(C)C)nc(N/N=C\c3cccc([N+](=O)[O-])c3)c2C#N)cc1 | 80.4% | 40.9% | 35.5% | 7.32% (active) | 15.8% | 22.6% | 41.2% | 45.8% |  |  | 39.7% | 38.4% | -13.3% (active) | 63.4% | 38.8% | -30.4% (active) | 9.44% (active) | 56.2% |  | 73.1%
9 | CN(C)CCC=C1c2ccccc2C(C)(C)c2ccccc21 | 74.4% | 110% | 71.2% | 58.1% | 90.5% | 91.2% | 91% | 49.6% |  | 0.547% (active) | 88.9% |  | 76.5% | 99.7% | 61.3% | 80.1% | 50.8% | 77.6% |  | 72.9%
10 | COc1cc(/C=C/C(=O)c2ccc(Nc3nc(Nc4ccc(F)cc4)nc(Nc4ccc(Cl)cc4)n3)cc2)cc(OC)c1OC | 62.6% | 74.1% | 70.1% | 42.4% | 78.1% | 124% | 79.8% |  | -5.99% (active) | -47.5% (active) | 31.7% | 81.3% | 31.8% | 105% | 54.8% | 190% | 59.1% | 38.9% |  | 0.996% (active)
11 | CC1=C(SCCC(=O)OC(C[Se]C2=C(C)C(=O)c3ccccc3C2=O)C(=O)NCCCCCC(=O)OCc2ccccc2)C(=O)c2ccccc2C1=O (stereo not drawn) | 23.3% | 55.8% | 38.4% | 25.3% | 36.4% | 90.8% | 70.8% | 10.8% |  | 30.2% |  | 44.6% | 53.2% | 32.7% | 25% | 21% | 34% | 21.1% |  | 10.9%
12 | Cn1c(-c2c(N)n(Cc3ccc(C(F)(F)F)cc3)c3nc(C#N)c(C#N)nc23)nc2ccccc21 | 15.4% | 1.13% (active) | 14.4% | -23% (active) |  | 9.68% (active) | -6.26% (active) |  | -35.5% (active) | -42.3% (active) | 7.05% (active) | 30% | 22.6% | -4.02% (active) | 16.9% | -8.62% (active) | 12.4% | 6.65% (active) | -12.9% (active) | -16.8% (active)
13 | COc1cc(-c2nc(N3CCN(C)CC3)c3ccccc3n2)cc(OC)c1OC | 81.2% | 67.2% | 82.6% | 45% |  | 50.3% | 21.6% | 99.3% | 48.9% | 71.2% | 75.7% | 88.5% | 55.9% | 68.4% | 62.5% | 3.18% (active) | 41.1% | 10.3% | 94.1% | 
14 | COc1cc(/C=C2\C(=O)ON=C2C)cc(OC)c1OC | 113% | 97.8% | 98.3% | 80.3% | 96.9% | 91.5% | 65% | 92.8% |  | 95.9% | 99.7% |  | 104% | 98.9% | 101% | 101% | 92% | 100% |  | 102%
15 | Cc1cc(/C=C\c2ccc3ccccc3[n+]2C)c(O)c2ncccc12 | 35.9% | 18.7% | 3.73% (active) | 16.8% | 6.11% (active) | -0.345% (active) | 30.5% | 25.6% |  | 14% | 6.2% (active) |  | 7.86% (active) | 20.9% | -1.34% (active) | 25.8% | 32.9% | 32.4% |  | 0.695% (active)
16 | CCc1ccccc1-n1c(-c2ccc(Cl)cc2)cc(-c2ccc(Cl)cc2)c(C#N)c1=O | 103% | 87.5% | 92.3% | 75.3% | 98.8% | 90.2% | 94.9% | 34.4% |  | 49.3% | 88.9% | 92.2% | 85.9% | 96.5% | 96.1% | 87.7% | 88.4% | 81.7% |  | 31.8%
